Consider 27 compounds from PubChem BioAssay AID2685 (National Center for Advancing Translational Sciences (NCATS), 2010).

Hit rate of the full screen: of about 320,000 compounds, about 2,100 (0.66%) were called active. Not shown: some 53% with an inconclusive outcome. The call rests on the fitted dose curve; in most records, active means well fitted inhibition curve with a large enough effect in the signal ratio, with a control signal flat (not every such curve was filed as active); inconclusive means small, poorly fitted or top-dose-only effect, or effect the other way, or a change in a side signal; inactive means flat fitted curve, though single readings scatter; the % refers to the signal ratio. What follows is part of a selection rich in actives, with near analogues and random picks from the rest.
Potency means the concentration at half of the fitted maximal effect.

This test is described as follows: qHTS Assay for Lipid Storage Modulators in Drosophila S3 Cells.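 On cell number change: cells counted by Cell Tracker Red CMTPX staining in the red channel.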 The settings on record: BODIPY lipid droplet fluorescence, 18-24 h, cells fed with added oleic acid; cell number change: measured here: cell count max response; series mostly up to 46.1 µM. Put shortly:
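Drosophila S3 cells loaded with oleic acid (400 uM, as added) and compounds at several concentrations; lipid droplets imaged by 488-nm laser-scanning cytometry, 500–530 nm intensity and object ratio to cell channel. Percent activity normalized to 20 uM Triacsin C.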
A general note: qHTS replaces the single test concentration by a dilution series.
`Cc1cc(C(=O)N/N=C/c2cccn2C)no1`: the Potency entry was “inactive” and the cell number change was 6.61%.
In the same order, the values of `CCOC(=O)C1CCCN(C(=O)Cc2ccc(C)cc2)C1` (stereo not drawn) are “inactive” and 14.8%.
The corresponding values for `O=C(COc1ccccc1)NC(NC(=S)Nc1ccccc1C(=O)O)C(Cl)(Cl)Cl` (stereo not drawn) are “inactive” and -4.52%.
In the same order, the values of `Cc1cccc(C(=O)OC2CCOC2=O)c1O` (stereo not drawn) are 0.731 µM (active) and 4.5%.
On to `CC12COC3(C(=O)Nc4ccccc4F)CC1CCC32C` (stereo not drawn), for which the Potency result is “inactive” and the cell number change is -23.5%.
The corresponding values for `C/C(Cl)=C\Cn1c(NCCc2ccccc2)nc2c1c(=O)n(C)c(=O)n2C` are 6.51 µM (active) and -18.8%.
In the case of `COc1cnc(-c2ccccn2)nc1Oc1c(C)cccc1C`, the Potency entry is “inactive”.
For the compound `CCOC(=O)c1cc(NC(=O)CN2CCCC2)cc(C(=O)OCC)c1`, the Potency is 2.31 µM (active) and the cell number change was -1.35%.
With `CCN(CC)S(=O)(=O)c1ccc(C(=O)NCCOC(=O)c2ccc(F)cc2F)cc1`, the Potency is 4.61 µM (active).
As to `Cc1ccc(OCCCCN2CCc3ccccc3C2)cc1`, the Potency result was “inactive” and the cell number change is -8.99%.
In the same order, the values of `O=C(CN1C(=O)c2cccnc2Oc2ccc(Cl)cc21)NCCc1ccccc1` are “inactive” and 10.9%.
As to `Cc1ccc(S(=O)(=O)N2CCN(S(=O)(=O)N3CCC(C)CC3)CC2)c(C)c1`, the Potency entry is “inactive” and the cell number change was 12.8%.
As for `NC(=O)c1ccccc1OCc1cccc2ccccc12`, the Potency result was “inactive”.
On to `O=c1[nH]c2ccccc2nc1Cc1ccccc1`, for which the Potency result is “inactive” and the cell number change is -29.6%.
In the same order, the values of `CCc1cccc(NC(=O)C2CCCN(S(=O)(=O)c3ccc4[nH]c(=O)ccc4c3)C2)c1` (stereo not drawn) are “inactive” and 16%.
In the same order, the values of `Nc1cccc(C#Cc2ccc3c(=O)c4ccccc4oc3c2)c1` are “inactive” and -4.2%.
Consider `Cn1c(=O)c2c(SCC(=O)NCc3ccco3)nc(-c3ccccc3Cl)nc2n(C)c1=O`, for which the Potency is 8.91 µM (active) and the cell number change turned out to be -20.7%.
On to `COc1ccc(NC2CCCN(C(=O)CSc3ccncc3)C2)cc1` (stereo not drawn), for which the Potency was 0.231 µM (active) and the cell number change was -29%.
Regarding `CC(C)(C)OC(=O)NC(Cc1ccccc1)C(=O)NCCCC(=O)O` (stereo not drawn), the Potency entry was “inactive” and the cell number change was -14.4%.
Regarding `COc1ccc(S(=O)(=O)N(C)c2ccc(C(=O)N3CCCCC3)cc2)cc1OC`, the Potency entry was “inactive” and the cell number change is 2.05%.
In the case of `Cc1cc(NS(=O)(=O)c2ccc(NC(=O)CCCC(=O)O)cc2)nc(C)n1`, the Potency result was “inactive” and the cell number change is -5.64%.
In the same order, the values of `CSc1cccc(NC(=O)C2CC(=O)N(Cc3ccccc3)C2)c1` (stereo not drawn) are “inactive” and 8.1%.
For the compound `O=S(=O)(c1ccc(OCc2ccc(Br)cc2)cc1)N1CCOCC1`, the Potency entry was “inactive” and the cell number change was -10.6%.
As to `O=C(CN1C(=O)CSC1=O)Nc1ccc(N2CCOCC2)cc1`, the Potency was 20.6 µM (active).
Take `Brc1ccc(-n2cccc2/C=N/n2cnnc2)cc1`: the Potency result was “inactive”.
Same read-out and setting: the entry for `COc1ccc(S(=O)(=O)N2CCC(C(=O)N[C@H](C(=O)N3CCCC3)C(C)C)CC2)cc1` is “inactive”.
For `CCCNc1c(NS(=O)(=O)c2ccc(Br)cc2)c(=O)oc2ccccc12`, the Potency entry was “inactive” and the cell number change is -47.1%.
